Assay results reported in PubChem BioAssay AID1347422 (Sanford-Burnham Center for Chemical Genomics, 2020).
In all, about 1,000 compounds were measured (“thermal shift dTm”: median about 0.19, highest 2% from about 1.7 on). The list comes from a sample in which the highest values are over-represented; it also holds similar structures and randomly drawn compounds. Calls of active or inactive are those of the source.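 How the source made its calls: active means mean rise in melting temperature of at least 1 degC over same-plate control wells; inactive means below that, where a call was filed.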

Target: Sulfhydryl oxidase 1 (Homo sapiens) (UniProt O00391)
Sequence (O00391 whole entry, looked up): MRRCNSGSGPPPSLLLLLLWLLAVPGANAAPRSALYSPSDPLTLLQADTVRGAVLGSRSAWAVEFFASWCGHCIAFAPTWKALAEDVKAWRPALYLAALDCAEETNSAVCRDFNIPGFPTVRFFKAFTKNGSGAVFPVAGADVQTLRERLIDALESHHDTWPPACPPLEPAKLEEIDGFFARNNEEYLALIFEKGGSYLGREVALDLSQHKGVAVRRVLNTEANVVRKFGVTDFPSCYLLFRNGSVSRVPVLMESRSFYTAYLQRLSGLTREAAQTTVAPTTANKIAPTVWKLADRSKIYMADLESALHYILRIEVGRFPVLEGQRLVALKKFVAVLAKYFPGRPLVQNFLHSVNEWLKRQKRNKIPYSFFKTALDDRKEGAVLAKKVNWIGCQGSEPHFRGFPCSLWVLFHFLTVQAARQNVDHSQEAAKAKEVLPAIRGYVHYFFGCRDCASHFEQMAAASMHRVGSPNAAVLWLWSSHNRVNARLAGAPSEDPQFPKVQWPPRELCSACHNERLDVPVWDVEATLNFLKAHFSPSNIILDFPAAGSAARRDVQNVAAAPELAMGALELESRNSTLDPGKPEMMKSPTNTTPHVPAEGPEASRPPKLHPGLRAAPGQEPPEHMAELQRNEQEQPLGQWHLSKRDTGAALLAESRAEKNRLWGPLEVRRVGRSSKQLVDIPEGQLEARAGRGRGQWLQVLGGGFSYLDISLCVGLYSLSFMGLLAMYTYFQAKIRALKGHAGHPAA
Experiment: QSOX1 binders by thermal stabilization, confirmation, QSOX1 inhibitor project, biophysical, protein thermal shift, single concentration (AID 1347422);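 further: dTm is compound Tm minus mean Tm of DMSO-only wells on that plate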
Conditions: recombinant hQSOX1 thermal shift, Sypro Orange, at 25 µM, stronger effect = higher value

| Compound | thermal shift dTm |
| --- | --- |
| COc1ccc(-c2cc(C(F)(F)F)nc(NCc3cccs3)n2)cc1OC | 0.11 °C |
| COc1ccc(C)cc1NC(=O)Nc1ccc(OC(F)F)c(Cl)c1 | -0.79 °C (inactive) |
| Cc1ccc(Nc2nc(-c3sc(C)nc3C)cs2)nc1 | 0.16 °C |
| O=c1nc2n(c3cc(Cl)ccc13)CC(O)=C2c1ccccc1 | 1.08 °C (active) |
| Cc1ccc(O)c(-c2cc(-c3ccccc3)n[nH]2)c1 | 0.01 °C |
| CCc1ccc2c(c1)C(OC(C)=O)C(C)(C)C(c1cccc(Br)c1)N2 (stereo not drawn) | 0.44 °C |
| CCCOC(=O)c1c(NC(=O)C2CC=CCC2C(=O)O)sc(C)c1-c1ccc(F)cc1 (stereo not drawn) | 0.77 °C |
| c1ccc(COc2ccc(-c3noc(-c4ccccn4)n3)cc2)cc1 | 0.01 °C |
| Cc1ccc(CN2CCC(C(=O)Nc3cccc(-c4ccn[nH]4)c3)CC2)o1 | 0.19 °C |
| COc1ccc(NC(=O)Nc2ccc(C(C)=O)cc2)c(C)c1 | 2.14 °C (active) |
| Cc1cccc(Nc2nc3ccc(C)cc3n3cnnc23)c1 | 0.19 °C |
| CCOc1ccc(NC(=O)Nc2cnccn2)cc1 | 0.09 °C |
| COc1ccc(-c2csc(NC(=O)c3ccc(Cl)s3)n2)cc1 | 0.05 °C |
| Cc1ccc(S(=O)(=O)Nc2ccc(C(=O)Nc3ccc4c(c3)OCO4)cc2)cc1 | 1.03 °C (active) |
| CC1Oc2ccc(-c3csc(NC(=O)COc4ccc(Cl)cc4)n3)cc2NC1=O (stereo not drawn) | -0.1 °C (inactive) |
| CC(=O)Oc1ccc2cc(-c3ccc(Cl)cc3)c(=O)oc2c1 | 0.11 °C |
| Cc1cc(C)nc(NS(=O)(=O)c2ccc(NC(=O)c3cccs3)cc2)n1 | 2.92 °C (active) |
| O=C(Nc1ccc(Cl)cc1)Nc1cccc(C(=O)NCc2ccco2)c1 | 3.11 °C (active) |
| CCOC(=O)c1sc(NC(=O)CSc2nc(SC)ns2)nc1C | 0.19 °C |
| CCc1sc(NC(=O)Cc2ccc(F)cc2)nc1-c1ccccc1 | 0.17 °C |
| COc1ccc2nc(NC(=O)c3ccc(C)o3)sc2c1 | 0.04 °C |
| C=CCSC1=N/C(=C\c2ccc(-c3cccc(Cl)c3)o2)C(=O)S1 | 0.63 °C |
| CC(=O)c1sc(Nc2ccc(Oc3ccccc3)cc2)nc1C | 0.15 °C |

| Compound | thermal shift dTm |
| --- | --- |
| COC(=O)c1cccc(NC(=O)c2ccc(Cl)s2)c1 | 0.04 °C |
| COc1ccc(-c2nnc(Nc3ccc(O)cc3)c3ccccc23)cc1 | 0.15 °C |
| O=C(NC1CC(=O)N(Cc2cccc3ccccc23)C1)C(=O)c1ccccc1 (stereo not drawn) | 0.23 °C |
| COc1ccc(NC(=O)CSCc2ccccc2C)cc1Cl | 0.02 °C |
| CCSC1=N/C(=C\c2ccc(-c3cccc(Cl)c3)o2)C(=O)S1 | 0.25 °C |
| Cc1ccc(NC(=O)Nc2ccc(S(=O)(=O)Nc3ccccn3)cc2)cc1 | 2.37 °C (active) |
| O=C(Nc1cccc(Cl)c1)N1CCC(C(O)(c2ccccc2)c2ccccc2)CC1 | 0.21 °C |
| O=C(Nc1ccc(Cl)cc1)Nc1ccccc1OC(F)F | 0.25 °C |
| O=C(Nc1cccc(-c2ccco2)c1)C1CCN(C(=O)CCc2ccco2)CC1 | 1.03 °C (active) |
| COc1ccc(NC(=O)Nc2ccc(C)cc2)c(OC)c1 | 0.2 °C |
| C/C=C/c1c(F)c(F)c(Oc2cccc(NC(C)=O)c2)c(F)c1F | 0.63 °C |
| O=C(NCc1ccc(Cl)c(Cl)c1)c1ccc(Br)cc1 | -0.13 °C (inactive) |
| O=C(CCc1ccccc1)Nc1cccc(-c2nc3ccccc3s2)c1 | 0.59 °C |
| COC(=O)C1=C(C)N(c2ccc(Cl)cc2)C(=O)/C1=C\c1ccco1 | 0.01 °C |
| NC(=O)c1ccc(NC(=O)C2CC2(c2ccccc2)c2ccccc2)cc1 (stereo not drawn) | 0.19 °C |
| O=C1OC(c2ccccc2)OC(=O)C1=Cc1ccc(-c2cccc(C(F)(F)F)c2)o1 (stereo not drawn) | 1.07 °C (active) |
| CCOc1ccccc1C1C(C#N)=C(N)Oc2cc(N(C)C)ccc21 (stereo not drawn) | 0.29 °C |
| NC(=O)c1cn(-c2ccccc2)nc1-c1ccc(-c2ccccc2)cc1 | 0.07 °C |
| N#Cc1nc(/C=C/c2cccs2)oc1NCCc1ccccc1 | -37.7 °C (inactive) |
| COc1cccc(NC(=O)Nc2cccc3ccccc23)c1 | 0.01 °C |
| Oc1ccccc1C=Nc1ccc(Cc2ccc(N=Cc3ccccc3O)c(O)c2)cc1O | 0.01 °C |
| O=C(Nc1cccc(OCC2CCCO2)c1)c1cccs1 (stereo not drawn) | 0.09 °C |
| Cc1cccc(C(=O)Nc2cccc(-c3csc(C)n3)c2)c1 | 1.13 °C (active) |

| Compound | thermal shift dTm |
| --- | --- |
| FC(F)(F)c1ccccc1NC(=S)Nc1ccc(OCc2ccccc2)cc1 | 0.68 °C |
| Cc1ccc(-c2noc(CNC(=O)c3ccc4ccccc4c3)n2)cc1 | -0.08 °C (inactive) |
| COc1cc(CO)cc(Cl)c1OCc1cccc2ccccc12 | 0.21 °C |
| O=C(Nc1nccs1)c1cccc(NC(=O)c2cc3ccccc3o2)c1 | 1.07 °C (active) |
| Cc1[nH]nc(-c2ccc(O)c(O)c2O)c1Oc1ccc(F)cc1 | -5.32 °C (inactive) |
| COc1ccc(C(=O)Oc2ccccc2Cl)cc1Br | 0.06 °C |
| CCc1c(C(=O)Nc2ccc3[nH]ncc3c2)csc1C | 0.29 °C |
| CC1=Nc2ccccc2/C1=C/c1c(O)n(Cc2ccco2)c(=O)[nH]c1=O | 0.93 °C |
| Cc1ccc(-c2n[nH]c(-c3ccncc3)n2)cc1 | 0 °C |
| CC(=O)Nc1cccc(C(=O)Nc2ccc(Cl)cc2)c1 | -7.43 °C (inactive) |
| Cc1oc(-c2ccccc2NS(C)(=O)=O)nc1CN(C)Cc1ccc(OC(F)F)cc1 | 0.18 °C |
| O=C(Nc1ccc2ncccc2c1)c1cccc([N+](=O)[O-])c1 | 0.53 °C |
| CC1CCc2c(sc3ncn(CC(=O)Nc4ccccc4F)c(=O)c23)C1 (stereo not drawn) | 0.26 °C |
| Cc1ccccc1COc1ccc(Br)cc1/C=C1/N=C(c2ccco2)OC1=O | 0.82 °C |
| COc1ccc(C(=O)Nc2nc(-c3cc(OC)ccc3OC)c(C)s2)cc1 | 2.73 °C (active) |
| O=C(Nc1n[nH]c(-c2ccccc2)n1)N1CCC2(C=Cc3ccccc32)CC1 | 0.09 °C |
| CCc1cc(-c2n[nH]c(C)c2Oc2ccc(F)cc2)c(O)cc1OC | 0.02 °C |
| O=C(Nc1ccc2[nH]ncc2c1)c1cccc(F)c1 | 1.63 °C (active) |
| Cc1ccc(NC(=O)N2CCC(Cc3ccccc3)CC2)cc1 | 0.07 °C |
| COc1ccc(Cl)cc1Nc1nc(-c2ccccn2)cs1 | 0.1 °C |
| O=C(Nc1ccc(C(F)(F)F)cc1Cl)c1cc([N+](=O)[O-])[nH]n1 | 1.73 °C (active) |
| Cc1ccc(NC(=O)C(C)Sc2nc3c(c(=O)[nH]2)CCCC3)cc1Cl (stereo not drawn) | 0.01 °C |
